# Test results: PubChem BioAssay AID2551 (National Center for Advancing Translational Sciences (NCATS), 2010)
# In all, about 310,000 compounds went through this assay and about 17,000 (5.5%) were called active. About 11% were inconclusive and are not listed. The call rests on the fitted dose curve; in most records, active means well fitted inhibition curve with a large enough effect; inconclusive means small, poorly fitted or top-dose-only effect, or effect the other way; inactive means no such curve, though single readings can be large or run the other way. Many of the other results were omitted from the sample, so actives are more common in it than they were.
# Target: Nuclear receptor ROR-gamma (Mus musculus) (UniProt P51450)
# Sequence (P51450 whole entry, looked up): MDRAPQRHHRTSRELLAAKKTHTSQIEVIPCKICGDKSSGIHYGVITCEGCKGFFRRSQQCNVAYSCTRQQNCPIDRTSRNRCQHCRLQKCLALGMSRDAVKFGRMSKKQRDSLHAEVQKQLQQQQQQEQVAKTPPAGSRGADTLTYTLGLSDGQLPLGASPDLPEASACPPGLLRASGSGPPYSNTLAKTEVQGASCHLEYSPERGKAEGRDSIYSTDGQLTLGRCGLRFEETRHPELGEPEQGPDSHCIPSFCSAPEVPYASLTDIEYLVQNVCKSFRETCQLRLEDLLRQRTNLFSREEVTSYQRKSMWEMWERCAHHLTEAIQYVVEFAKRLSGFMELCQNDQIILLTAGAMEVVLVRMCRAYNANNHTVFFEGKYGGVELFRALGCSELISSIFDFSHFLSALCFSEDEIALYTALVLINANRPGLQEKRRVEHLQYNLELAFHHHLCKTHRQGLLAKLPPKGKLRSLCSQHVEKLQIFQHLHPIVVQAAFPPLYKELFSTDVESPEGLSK
# Assay: qHTS for inhibitors of ROR gamma transcriptional activity; further: nearly all actives have a fitted effect of over 60% in size
# Conditions: Drosophila S2 Gal4-RORgamma UAS-luciferase reporter, 20 h; series mostly up to 53.6 µM; activity change, negative = inhibition: at the top concentration
# Text: NIH Molecular Libraries Probe Production Network [MLPCN] NIH Chemical Genomics Center [NCGC] MLPCN Grant: R03 DA026211-01 Assay Provider: Dan Littman, New York University Assay Overview: The retinoic acid-related orphan receptor (ROR) gamma is a transcription factor that has a central role in the differentiation of Th17 cells, a subset of T helper cells that secrete the inflammatory cytokines IL-17, IL-17F, and IL-22. Th17 cells have been implicated in graft versus host disease, autoimmune disease and asthma. ROR gamma is induced in naive T helper cells in the presence of TGF-beta combined with IL-6, IL-21, or IL-23, and thereafter directs the expression of the Th17 lineage cytokines. To study the mechanism of action of ROR gamma, an insect cell-based assay was screened. This Drosophila Schneider cell line was stably transfected with two vectors: a gene expressing a fusion of the Gal4 DNA binding domain and ROR gamma transactivation domain under the control of the metallothionine promoter and a Photinus luciferase reporter regulated by the Gal4 binding site enhancer, UAS. […] Small molecule inhibitors of ROR gamma activity are detected by a decrease in luciferase reporter activity.
# Assay Protocol Summary: For screening, 600 cells in 4 uL/well were dispensed into white solid 1536-well plates (Grenier) using a solenoid-based dispenser. Following transfer of 23 nL compound or DMSO vehicle by a pin tool, the plates were incubated 1 hr at ambient temperature, and 1 uL/well copper sulfate (700 uM final concentration) was added. The plates were centrifuged 15 s at 1000 RPM and incubated 20 hr at ambient temperature. After addition of 1.5 uL Photinus luciferase detection reagent, the plates were incubated 10 min at ambient temperature and then read by an ViewLux (Perkin Elmer) to detect luminescence. Keywords: NIH Roadmap, MLPCN, MLI, MLSMR, qHTS, NCGC, qHTS, nuclear hormone receptor, retinoic acid-related orphan receptor, ROR gamma
# On the % scale 0 is the no-effect control and ±100 the full control effect; potency means the concentration at half of the fitted maximal effect.
SMILES,"activity change, negative = inhibition",Potency
CCCN1CCN(C(=O)CCCNC(=O)c2ccc(Cl)cc2)CC1,-13.7% (inactive),
COCCNC(=O)CN(Cc1ccco1)C(=O)CCC(=O)Nc1nccs1,-1.62% (inactive),
O=C(c1cccc(C(=O)N2CCN(c3ccc(F)cc3)CC2)c1)N1CCN(c2ccc(F)cc2)CC1,4.17% (inactive),
CCn1cc(/C=C(\NC(=O)c2cc(OC)c(OC)c(OC)c2)C(=O)N2CCN(C)CC2)c2ccccc21,0.404% (inactive),
CN(C)Cc1c(C(=O)N/N=C/c2ccccc2OCc2ccc(F)cc2)nnn1-c1nonc1N,-4.75% (inactive),
COc1ccc(Cn2c(=O)cc(C)[nH]c2=S)cc1,,11.2 µM (active)
O=C(c1cncc(Br)c1)N1CCN(c2ccc([N+](=O)[O-])cc2)CC1,34.5% (inactive),
Cc1nc2ccccc2c(=O)n1NC(=O)c1ccccc1,-41% (inactive),
O=C(NCc1ccccc1)C(c1ccccc1)N(C(=O)c1csnn1)c1ccc(F)cc1 (stereo not drawn),-15.3% (inactive),
Cc1cccc(C)c1NC1=NC(=S)N(c2ccc(N(C)C)cc2)C1(C)C,,14.1 µM (active)
O=C(Nc1ccc(Cl)cn1)c1cnn2cccnc12,11.5% (inactive),
COc1ccc(Sc2nc(-c3ccccc3)ncc2OC)cc1,3.03% (inactive),
CC(=O)Nc1ccc(NC(=O)C2CCCN(S(=O)(=O)c3ccc(Cl)cc3)C2)cc1 (stereo not drawn),-12.4% (inactive),
COc1ccc(N(CC(=O)NCC2CCCO2)C(=O)CCC(=O)Nc2nccs2)c(OC)c1 (stereo not drawn),,inactive
Cc1ccc(C(=O)N/C(=C\c2ccc(F)cc2)C(=O)NCCN2CCOCC2)cc1,-1.59% (inactive),
C=CCNc1nc(N)c([N+](=O)[O-])c(NC2CCCCC2)n1,17.4% (inactive),
Cc1cc(C(=O)NCCCc2ccccc2)no1,17.6% (inactive),
CC1CCN(C(=O)Cn2nnnc2CN2CCOCC2)CC1,-26.6% (inactive),
COC(=O)Cc1cnc(NC(=O)CSc2nc(C(C)C)cc(=O)[nH]2)s1,9.69% (inactive),
Cc1csc(-c2coc3cc(O[C@@H]4O[C@H](CO)[C@@H](O)[C@@H](O)[C@H]4O)ccc3c2=O)n1,,3.16 µM (active)
C=CCn1c2ccccc2c2nnc(SC(CC)C(=O)Nc3nc(C)c(C(=O)OCC)s3)nc21 (stereo not drawn),-6.1% (inactive),
Cc1ccc(C)c(S(=O)(=O)N2CCCOC2CNC(=O)C(=O)NC2CCCCC2)c1 (stereo not drawn),-12.7% (inactive),

SMILES,"activity change, negative = inhibition",Potency
COc1ccc(N2C(=O)C(Cc3ccccc3)NC2=S)cc1 (stereo not drawn),-5.44% (inactive),
CC(C)n1c(C(O)c2ccccc2)nc2ccccc21 (stereo not drawn),-20.2% (inactive),
O=c1cc(Cl)c2ccccc2n1-c1ccccc1,2.4% (inactive),
O=C(CCc1nnc2ccc(NCCCN3CCCC3=O)nn12)NCc1ccccc1Cl,-9.05% (inactive),
COc1ccc(COC(=O)N/N=C(\C)CC(=O)Nc2ccc(Cl)cc2)cc1,5.64% [at 10 µM] (inactive),
CCC1C(=O)NCCN1C(=O)c1ccc2nc(Cc3ccc(OC)cc3)oc2c1 (stereo not drawn),19.5% (inactive),
Cn1c(=O)n(C)c2cc(/C=N/NC(=O)c3cccc(Br)c3)ccc21,-10.1% (inactive),
COc1ccccc1NC(=O)CSc1nnc(CNC(=O)c2ccccc2F)o1,-11.2% (inactive),
CCOc1ccc(NC(=O)CCCCCN2C(=O)[C@@H]3Cc4ccccc4CN3C2=O)cc1,-27.6% (inactive),
CC(C)n1c(=O)[nH]c2cc(C(=O)Nc3ccccc3)ccc21,,7.94 µM (active)
COC(=O)Cn1c2ccc(C)cc2c2nc(C)sc21,3.75% (inactive),
CN(CC1CCCN(CCc2cccc(C(F)(F)F)c2)C1)C(=O)c1ccc2nc[nH]c2c1 (stereo not drawn),-10.7% (inactive),
C=CCN1CCN(C(=O)CCCc2ccccc2)CC1,,5.62 µM (active)
Cc1ccccc1CNC(=O)CCC(=O)N1Cc2ccccc2Oc2ncccc21,4.13% (inactive),
C/C(=N\NC(=O)Cc1ccc(F)cc1)c1ccc(F)cc1,41.3% (inactive),
Cc1ccc(C)c(NC(=S)NNC(=O)c2csc(C)c2)c1,,3.55 µM (active)
O=C(Nc1ccccc1-c1ccccc1)c1ccccc1[N+](=O)[O-],10.8% (inactive),
O=C(C1CC1)N1N=C(c2ccc(Br)cc2)CC1(O)C(F)(F)F (stereo not drawn),-5.41% (inactive),
COc1ccccc1N=Cc1c(O)c2ccccc2oc1=O,-38.7% (inactive),
OC(c1nc2ccccc2[nH]1)C(O)C(O)C(O)c1nc2ccccc2[nH]1 (stereo not drawn),20.1% (inactive),
COc1ccc(CN(C)C(=O)Cc2ccsc2)c(OC)c1OC,1.53% (inactive),
Cc1cc(C)c2[nH]c(=O)c(CN(Cc3ccccc3)C(=S)NCCCN(C)C)cc2c1,-4.36% (inactive),

SMILES,"activity change, negative = inhibition",Potency
CCCc1nnc(NC(=O)c2cccs2)s1,-40% (inactive),
Cc1ccc(C(=O)O)cc1NC(=O)c1ccc(Cn2nc(C)c(Cl)c2C)o1,5.12% (inactive),
CC1CCCCC1NC(=O)CCS(=O)(=O)c1ccc2c(c1)NC(=O)CO2 (stereo not drawn),-15.6% (inactive),
Cc1c(C(C)(C)O)[nH]c2ccc(C#N)cc12,14.1% (inactive),
NC(=O)c1c(Nc2nc3c(F)cccc3s2)sc2c1CCCC2,,12.6 µM (active)
COC(=O)c1sc2[nH]c(=S)n(N)c(=O)c2c1C,,7.08 µM (active)
CCOc1ccc2[nH]c3nc(SCC(=O)NC4CCCC4)nnc3c2c1,-11.8% (inactive),
Cc1oc(-c2ccccc2F)nc1CS(=O)CC(=O)NCCN1CCCCC1C (stereo not drawn),-5.2% (inactive),
CCNc1ncc2ncc(=O)n(Cc3cccc(OC)c3)c2n1,,12.6 µM (active)
O=[N+]([O-])c1cc(C(F)(F)F)ccc1NCCc1ccncc1,21.3% (inactive),
NNC(=O)c1nnn(-c2nonc2N)c1CN1CCCC1,-0.125% (inactive),
O=C(NC(=S)Nc1ccc(Cl)c(C(=O)O)c1)c1cncc(Br)c1,-14.7% (inactive),
COc1ccc(OC)c(CNC(=O)Cn2nc(C)c3c(C)n(-c4ccc(C)cc4)nc3c2=O)c1,33.3% (inactive),
O=C(NCCCn1ccnc1)c1cc(Br)c(Br)s1,16.4% (inactive),
CCn1c(SCc2cccc(C(=O)O)c2)nnc1-c1ccc(Cl)cc1,-0.312% (inactive),
COc1ccccc1CNC(=O)c1ccc(CS(=O)(=O)c2ccccc2)o1,28.3% (inactive),
Cc1ccnc(N2C(=O)c3ccc([N+](=O)[O-])cc3C2=O)c1,-16.3% (inactive),
CCOc1ccccc1N1C(=O)CC(Sc2nccc(C)n2)C1=O (stereo not drawn),,25.1 µM (active)
COC(=O)Cn1c(O)c(N=NC(=O)OC)c2ccccc21,7.4% (inactive),
Cc1nnc(SCC(=O)NNC(=O)c2ccc(Cl)cc2)n1CC1CCCO1 (stereo not drawn),15% (inactive),
Cc1ccc(NS(=O)(=O)c2ccc(-c3ccc(=O)[nH]n3)o2)c(C)c1,18.7% (inactive),
COc1ccccc1-c1cnn2c(N3CCOCC3)cc(C)nc12,1.17% (inactive),

SMILES,"activity change, negative = inhibition",Potency
COc1cc(C(=O)Nc2cc(C(F)(F)F)ccc2N2CCOCC2)ccc1O,18.1% (inactive),
COC(=O)CSc1nc2ccccc2c(=O)n1Cc1ccccc1,-3.52% (inactive),
O=C(Nc1ccccc1N1CCCC1)c1ccc2ccccc2c1,7% (inactive),
COc1ccc(C(=O)NNC(=S)NC(=O)c2ccccc2)cc1,,4.47 µM (active)
O=C(N/N=C/c1c[nH]c2ccccc12)c1ccccc1O,,5.62 µM (active)
CCCCCCCCn1c2c(c(=N)c3c1CCC3)CCCC2,,0.708 µM (active)
COc1ccc(S(=O)(=O)N2CCOCC2)cc1C(=O)Nc1nc2ccccc2s1,-12.9% (inactive),
CCOC(=O)C1=C(C)Nc2nc3ccccc3n2C1c1cccs1 (stereo not drawn),,5.62 µM (active)
COc1ccc(N2C(=O)C3C(C2=O)C(C(=O)c2ccccc2)N2CCCC32)cc1 (stereo not drawn),,11.2 µM (active)
CC(=O)c1nc2ccccc2n1Cc1ccccc1,14.4% (inactive),
CCCn1c(NC(=O)C23CC4CC(CC(O)(C4)C2)C3)nc2ccccc21,,0.708 µM (active)
NC(=O)CN1CCCC1c1ccc2c(c1)OCCO2 (stereo not drawn),-5.36% (inactive),
CCC1CCCCN1C(=S)Nc1ccc(S(=O)(=O)Nc2ncccn2)cc1 (stereo not drawn),-0.779% (inactive),
Cc1n[nH]c(=O)c2c1nnn2Cc1ccc(F)cc1,1.18% (inactive),
C/C(=N\Nc1nc(N2CCOCC2)nc(N2CCOCC2)n1)c1ccc([N+](=O)[O-])cc1,-4.91% (inactive),
Cc1ccc(/C=N/NC(=O)Cn2nc(C)c(Br)c2C)o1,-22.6% (inactive),
FC(F)(F)Oc1ccc(NC(=S)NCc2ccccc2)cc1,,7.08 µM (active)
CCn1c(Cc2ccc(OC)cc2)nnc1SCC(=O)Nc1ccc(N2CCOCC2)cc1,26.9% (inactive),
CCc1ccc(NC(=O)Cn2nnc(C(=O)NCc3ccc4c(c3)OCO4)c2N)cc1,-14.2% (inactive),
O=C1OC2(CCCCC2)CC2=C1C1O[C@](c3ccsc3)(Cc3ccccc31)O2,-3.37% [at 10 µM] (inactive),
CCn1cc(S(=O)(=O)c2cccc(C)c2)c(=O)c2cc(F)c(N3CCN(C)CC3)cc21,-6.95% (inactive),
CCOc1cc(C2/C(=C(/O)c3ccc(S(=O)(=O)N4CCCCC4)cc3)C(=O)C(=O)N2CCOC)ccc1O (stereo not drawn),3.43% (inactive),

SMILES,"activity change, negative = inhibition",Potency
O=C(O)/C=C\C(=O)Nc1ccc(OCc2ccccc2)cc1,0.167% (inactive),
Cc1ccccc1/C=C\c1nc(O)c([N+](=O)[O-])c(=O)[nH]1,21.3% (inactive),
COc1ccc(CN2CC(C(=O)NC3CCCCC3)CC2=O)cc1 (stereo not drawn),1.66% (inactive),
O=C(COc1ccc(-n2cnnn2)cc1)Nc1ccccc1Cl,-8.26% (inactive),
Cc1ccc(C(C[N+](=O)[O-])c2c(C)cc3ccccn23)cc1 (stereo not drawn),,22.4 µM (active)
COc1ccc(O)c(/C=N/N=C/c2cccc([N+](=O)[O-])c2)c1,-10.9% (inactive),
COc1ccc(C(=O)N[C@H](C(=O)NCc2ccccc2)C(C)C)cc1,-13.3% (inactive),
CCn1c(=O)c(=O)[nH]c2c(=O)oc3ccc(S(=O)(=O)Nc4ccc(OC)cc4)cc3c21,3.51% (inactive),
CCCn1c(=O)c(C(=O)Nc2cc(C)ccn2)c(O)c2ccccc21,5.16% (inactive),
CCN(CC)CCCNC(=O)COc1ccc2oc3c(c2c1)CCCC3,6.93% (inactive),
CC(C)Oc1ccc(C(CC(=O)N2CCOCC2)C(C)C)cc1 (stereo not drawn),11.9% (inactive),
CCCc1cc(-c2n[nH]c(=S)n2Cc2ccccc2)cs1,,4.47 µM (active)
C=CCN1CN(S(=O)(=O)c2ccc(OC)cc2)c2nc3ccccc3nc21,14.6% (inactive),
Cn1nnc(NC(=S)NC(=O)c2ccccc2)n1,,3.55 µM (active)
Cc1ccc(-c2csc(N3CCN(c4cc5c(cc4Cl)nc(-c4ccncc4)n5CCOCCO)CC3)n2)cc1,-30.6% (inactive),
O=C(OCc1ccc(Br)cc1)c1cccc(-c2nnc(-c3ccccc3)o2)c1,-1.79% (inactive),
Cc1cccc(C(=O)Nc2ccccc2N2CCN(c3ccc(F)cc3)CC2)c1,11.7% (inactive),
CCN(CC)C(=O)COc1coc(CN2CCN(Cc3ccccc3)CC2)cc1=O,-0.741% (inactive),
CCn1c(CNS(=O)(=O)c2ccc(Cl)cc2)n[nH]c1=S,-10.8% (inactive),
Cc1ccc(/C=N/NC(=S)Nc2cccc(S(=O)(=O)N(C)C)c2)o1,,1.26 µM (active)
